In the supplement of paper PMC6555819:

test system: PPARg:RXRa 90nM:30nM, anti-RXR (NR concentration 90 nM, RXRa partner concentration 30 nM); test: PBM binding z-score (relative to random genomic background probes); higher = stronger binding; sequences stand for … in GC…GCGATTGACAGCGTAGAATGAAGG
How it was run: (§1)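 Binding z-scores were set against random background probes. The data came from custom Agilent 4×180K protein-binding microarrays carrying double-stranded probes with 34-nt variable regions, incubated 1 h with ligand-free nuclear receptor dimers. Partner-specific antibodies detected binding, and scanned fluorescence was regression-normalized.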

Sequence	PBM binding z-score
AATACTGGGTCATCGTAGGCCAGAGTACGCACAG	4.86
CAGCCTAGGTCAGGGCCGGTATAGGAGGAACGTT	-0.0222
TAGCCTAGTTCATTGGGCCAGTATAGTACGCATC	0.253
ATCGAAAGGTCGAAGTGAGTATAGAGAAAGGGAA	2.56
GCTAGTTGGTCAGTAACAGGTCACACACCGGTCG	0.627
GCTAGTTGTTCAGTAAAAGGTCACACACCGGTCG	3.27
CCGACTGAGGCATAAGGTTACCATAAGCCAGCCC	0.852
GATACAGGGTCAGCTAAAGGCCAGAGTATGGAAA	2.24
CCGACTGGAGCAAAGGTTACCATACTCAGTACGA	8.54
CGTCCAAGGTCAGAGAGGTCAGTGGATGCCGAGT	2.58
ACTAGTTGGTCAGCTGAGGTCACCCACAATTCGG	2.01
ATCTCTTGGTAAAGTTCAGTGAAAGATCGATAGA	2.65
CAAACTAGGTCAAGAGGTCGAAGTCCGCTTCCCG	7.63
TAGTCTAGGTCATGCGGGCCAGTATAGTGTCGGC	3.81
CCCACTGGGCCAAAGGTCATTGATTCCAATGCTC	11
ACTAGCAGGCCAAGTTTGGGTCACTCTAACAAAG	-0.605
CATACAGGGTCAGCTAGTCCAGAGTAGGGACGGC	2.06
GCTGCTAGGTCAAATGATGGTCAGCTAAAGCTCG	2.69
TGAAAGAGGTTAAAGATCAGGGAACGTGGCGTCG	5.15
AGAACGAGGGCAATGAATTGATAGCACGGGTGGC	0.346

Sequence	PBM binding z-score
ATATGTGGGTTACATCCGGGTCATTCAGGCTATG	3.36
ATACCAGGGTGATCGTGAGGTCGTTGATACTAAC	0.486
TCTAGCAGGCCAGACGGTCACTCAAGAGGTACGG	1.67
ACTATTAGTTGAAACGAGGGCAACCGATAGGTTG	0.528
GCTGCTAGGTCAACTGATAGTCAGCTAAAGCTCG	2.41
GCTAGCGGGCCATTTGGGTCACTCAATGACGGGC	-0.112
CCGACTGGGGCTTAAGGTTACCATAAGCCAGCCC	1.29
CGAACGAGGGCATGTGTTGATAGCAAATGCCGAT	0.632
CAAACTAGGTCAAGGGTCAAAGTCGAGCCAACCA	11.8
AGAACGAGGGCAATGAGTTGATAGAACGGGTGGC	0.62
ATCTCTATGTAAAGTTCAGTGAAAGATCGATAGA	3.82
GCTTGTAGATCAAGGTTAAGAAAGACTAAGCTAA	1.56
GCTATTAGTTGAAGGGGCAACCGAATGATTCTCG	1.65
AGTCAAAGTTCACTAGGTACCGTAAGATTCAGCT	5.22
TAGCCTAGGTCAGATCGGGCCTGTATACGCTATA	0.162
TCATATAGGTAAAGGTGTAAGTCGAACGATATGA	4.1
GCGACTGGGGCATCAGCAGGTTACCATAACTTAA	0.397
GCAGACAGGTGAAACGCAGGTAAATCAGGGTGGC	-0.346
CAAACTAGGTCACCGGAAGGTCAAAGTCCGCATG	7.49
ACTATTAGTTGACTTAGGGTAACCGATACGACGC	0.705

test system: PPARg:RXRa DBDmut IVT, anti-RXR (DBD mutation: RXRa K156A/R161A, NR concentration 270 nM, RXRa partner concentration 90 nM); test: as above
How it was run: as §1

Sequence	PBM binding z-score
AATACTGGGTCATCGTAGGCCAGAGTACGCACAG	6.46
CAGCCTAGGTCAGGGCCGGTATAGGAGGAACGTT	0.942
TAGCCTAGTTCATTGGGCCAGTATAGTACGCATC	1.48
ATCGAAAGGTCGAAGTGAGTATAGAGAAAGGGAA	0.215
GCTAGTTGGTCAGTAACAGGTCACACACCGGTCG	0.713
GCTAGTTGTTCAGTAAAAGGTCACACACCGGTCG	0.391
CCGACTGAGGCATAAGGTTACCATAAGCCAGCCC	0.216
GATACAGGGTCAGCTAAAGGCCAGAGTATGGAAA	1.25
CCGACTGGAGCAAAGGTTACCATACTCAGTACGA	2.35
CGTCCAAGGTCAGAGAGGTCAGTGGATGCCGAGT	2.81
ACTAGTTGGTCAGCTGAGGTCACCCACAATTCGG	1.12
ATCTCTTGGTAAAGTTCAGTGAAAGATCGATAGA	0.216
CAAACTAGGTCAAGAGGTCGAAGTCCGCTTCCCG	8.31
TAGTCTAGGTCATGCGGGCCAGTATAGTGTCGGC	5.79
CCCACTGGGCCAAAGGTCATTGATTCCAATGCTC	4.77
ACTAGCAGGCCAAGTTTGGGTCACTCTAACAAAG	0.86
CATACAGGGTCAGCTAGTCCAGAGTAGGGACGGC	1.14
GCTGCTAGGTCAAATGATGGTCAGCTAAAGCTCG	5.24
TGAAAGAGGTTAAAGATCAGGGAACGTGGCGTCG	0.975
AGAACGAGGGCAATGAATTGATAGCACGGGTGGC	3.39

Sequence	PBM binding z-score
ATATGTGGGTTACATCCGGGTCATTCAGGCTATG	6.84
ATACCAGGGTGATCGTGAGGTCGTTGATACTAAC	0.0988
TCTAGCAGGCCAGACGGTCACTCAAGAGGTACGG	0.883
ACTATTAGTTGAAACGAGGGCAACCGATAGGTTG	0.662
GCTGCTAGGTCAACTGATAGTCAGCTAAAGCTCG	4.86
GCTAGCGGGCCATTTGGGTCACTCAATGACGGGC	1.3
CCGACTGGGGCTTAAGGTTACCATAAGCCAGCCC	0.244
CGAACGAGGGCATGTGTTGATAGCAAATGCCGAT	2.61
CAAACTAGGTCAAGGGTCAAAGTCGAGCCAACCA	8.5
AGAACGAGGGCAATGAGTTGATAGAACGGGTGGC	3.29
ATCTCTATGTAAAGTTCAGTGAAAGATCGATAGA	-0.231
GCTTGTAGATCAAGGTTAAGAAAGACTAAGCTAA	0.698
GCTATTAGTTGAAGGGGCAACCGAATGATTCTCG	0.421
AGTCAAAGTTCACTAGGTACCGTAAGATTCAGCT	1.61
TAGCCTAGGTCAGATCGGGCCTGTATACGCTATA	0.244
TCATATAGGTAAAGGTGTAAGTCGAACGATATGA	3.51
GCGACTGGGGCATCAGCAGGTTACCATAACTTAA	3.62
GCAGACAGGTGAAACGCAGGTAAATCAGGGTGGC	0.287
CAAACTAGGTCACCGGAAGGTCAAAGTCCGCATG	8.69
ACTATTAGTTGACTTAGGGTAACCGATACGACGC	0.838
